High-throughput results from PubChem BioAssay.
Only some compounds are listed: those with a hit (about 11% of all), similar ones and a draw of the others.
USP28 inh = human USP28 deubiquitinase inhibition; Q96RU2; purified USP28, Ub-rhodamine cleavage fluorescence, 30 min; inhibition, % at 25 µM; 47,000 compounds, 3% hits; AID 1645857
Target sequence (Q96RU2 whole entry, looked up): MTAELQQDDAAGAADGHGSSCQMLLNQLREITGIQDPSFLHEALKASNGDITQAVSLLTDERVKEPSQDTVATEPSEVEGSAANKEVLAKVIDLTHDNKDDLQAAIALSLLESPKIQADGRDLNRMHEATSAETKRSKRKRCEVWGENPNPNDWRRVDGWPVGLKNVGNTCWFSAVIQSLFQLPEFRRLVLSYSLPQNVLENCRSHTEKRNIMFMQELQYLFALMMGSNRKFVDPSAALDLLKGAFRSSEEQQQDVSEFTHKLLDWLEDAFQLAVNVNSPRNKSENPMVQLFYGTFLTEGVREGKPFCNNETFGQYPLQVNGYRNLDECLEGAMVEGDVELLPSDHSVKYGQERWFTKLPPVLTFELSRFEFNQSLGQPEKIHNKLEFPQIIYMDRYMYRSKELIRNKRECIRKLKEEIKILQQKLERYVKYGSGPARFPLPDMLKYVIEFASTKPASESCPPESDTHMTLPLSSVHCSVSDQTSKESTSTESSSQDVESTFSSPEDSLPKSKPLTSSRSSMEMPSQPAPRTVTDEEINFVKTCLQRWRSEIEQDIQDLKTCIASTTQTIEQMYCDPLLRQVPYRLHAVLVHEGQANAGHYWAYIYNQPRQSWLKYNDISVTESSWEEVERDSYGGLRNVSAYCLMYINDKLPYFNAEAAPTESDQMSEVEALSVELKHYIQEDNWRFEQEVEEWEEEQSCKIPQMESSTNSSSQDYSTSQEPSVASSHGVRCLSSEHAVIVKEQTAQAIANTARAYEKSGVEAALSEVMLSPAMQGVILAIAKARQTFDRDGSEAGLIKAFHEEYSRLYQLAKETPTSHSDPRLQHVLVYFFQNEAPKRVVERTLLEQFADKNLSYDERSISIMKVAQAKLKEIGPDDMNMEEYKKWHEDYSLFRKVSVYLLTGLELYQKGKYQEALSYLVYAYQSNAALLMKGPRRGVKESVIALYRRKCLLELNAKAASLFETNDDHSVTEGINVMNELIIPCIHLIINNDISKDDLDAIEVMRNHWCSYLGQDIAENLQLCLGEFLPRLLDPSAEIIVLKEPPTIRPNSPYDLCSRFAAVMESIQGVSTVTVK
USP17 inh = inhibitors of human USP17 deubiquitinase. inhibition, % at 50 µM. 47,000 compounds, 6.5% hits. AID 1645855. purified USP17, Ub-rhodamine cleavage fluorescence, 3 h. A8MUK1
OTUD3 inh = blocks human OTUD3 ubiquitin-rhodamine cleavage; inhibition, % at 25 µM; purified OTUD3, Ub-rhodamine fluorescence, 2 h; Q5T2D3; 47,000 compounds, 0.7% hits; AID 1645858
USP30 block = blocks human USP30 ubiquitin-rhodamine cleavage; AID 1645860; 47,000 compounds, 5.3% hits; Q70CQ3; purified USP30, Ub-rhodamine cleavage fluorescence; inhibition, % at 25 µM
An asterisk follows results filed as active. Cut-off read from the data, not from the text of the source: active = inhibition above about 30%; inactive = the rest.

CCc1nnc(-c2csc(S(=O)(=O)NC3CCCCC3)c2)o1 was read as USP28 inh 4.8, USP17 inh 9.2, OTUD3 inh 13.5 and USP30 block 25.1.
For Cc1ccc(NC(=O)c2nnn(-c3cccc(F)c3)c2C)cc1 the results were USP28 inh 9.5, USP17 inh 5.4, OTUD3 inh 0.2 and USP30 block 42.7*.
`CCCC(=O)N(Cc1ccccc1)c1nnc(C23CC4CC(CC(C4)C2)C3)s1` gave USP28 inh 12.1, USP17 inh 8.4, OTUD3 inh 9.9 and USP30 block 12.0.
For O=C(Nc1cccc(N2CCCC2=O)c1)c1cccc2cccnc12 the results were USP28 inh -0.5, USP17 inh 55.6*, OTUD3 inh 0.4 and USP30 block 12.3.
For Cc1nc2ccc(C(=O)Nc3cc(Cl)cc4cccnc34)cc2nc1C the results were USP28 inh 9.7, USP17 inh 63.5*, OTUD3 inh 8.7 and USP30 block -11.7.
For Cc1cc(O)cc(Oc2cc(C)cc(O)c2)c1 the results were USP28 inh 18.7, USP17 inh 4.0, OTUD3 inh 3.4 and USP30 block 30.3*.
`Cc1cc(C)n2nc(CNc3cccc(Cl)c3)nc2n1` gave USP28 inh 73.5*, USP17 inh 10.9, OTUD3 inh 2.7 and USP30 block 9.7.
`CCc1nc(SCC(=O)Nc2ccccc2Cl)c2oc3ccccc3c2n1` gave USP28 inh -5.6, USP17 inh 58.0*, OTUD3 inh -0.1 and USP30 block -2.2.
Screening CCOc1cc(N2CCOCC2)c(OCC)cc1NC(=O)c1ccccc1Oc1ccccc1 returned USP28 inh 9.1, USP17 inh 0.6, OTUD3 inh 14.4 and USP30 block -0.6.
Cc1cc(C)cc(C(=O)OCC(=O)Nc2ccc3c(c2)OCCO3)c1 was read as USP28 inh 2.0, USP17 inh 5.2, OTUD3 inh -1.2 and USP30 block 13.9.
Screening COc1cc2cc(Oc3ccc4ccc(=O)oc4c3)c(=O)oc2cc1O returned USP28 inh 7.3, USP17 inh -4.3, OTUD3 inh -0.2 and USP30 block 34.2*.
Screening Cc1ccc(NCc2cc3c(C(C)(C)C)nn(-c4ccc(Cl)cc4)c3[nH]c2=O)cc1C returned USP28 inh -4.0, USP17 inh 42.8*, OTUD3 inh 13.6 and USP30 block 3.2.
`CC1=C(C(=O)NCc2ccccc2)C(c2cccc(F)c2)n2ncnc2N1` (centres undefined) gave USP28 inh 7.6, USP17 inh 10.9, OTUD3 inh 12.7 and USP30 block 33.0*.
N#Cc1c(-c2ccccc2Cl)c2c([nH]c1=O)-c1ccccc1CC2 was read as USP28 inh 0.5, USP17 inh 9.5, OTUD3 inh -8.6 and USP30 block -8.3.
`O=C1C=C[C@]23Oc4ccc(O)c5c4[C@](Oc4cccc1c42)(O3)C1OC1[C@@H]5O` (some centres undefined) gave USP28 inh 6.1, USP17 inh 44.8*, OTUD3 inh 0.9 and USP30 block -51.3.
`CC(CCc1ccccc1)NC(=O)COC(=O)c1ccc(N2CCCC2=O)cc1` (centres undefined) gave USP28 inh -0.6, USP17 inh 13.8, OTUD3 inh -4.1 and USP30 block 17.4.
For COc1ccc(CNC(=O)c2nc3c(s2)CCN(C(=O)c2cc(C)on2)CC3)cc1 the results were USP28 inh 13.2, USP17 inh -8.6, OTUD3 inh 0.8 and USP30 block 7.1.
For COc1ccc(C(=O)[C@H]2CCCN(C(=O)c3ccn[nH]3)C2)cc1 the results were USP28 inh 7.6, USP17 inh 1.3, OTUD3 inh 11.5 and USP30 block 9.2.
For O=C(Nc1ccc(NS(=O)(=O)c2cccc(C(=O)N3CCCc4ccccc43)c2)cc1)c1ccccc1 the results were USP28 inh 14.2, USP17 inh 32.0*, OTUD3 inh 4.1 and USP30 block 4.6.
Cc1ccc(C(=O)NC(C)c2nc3ccccc3n2CC(=O)N2CCc3ccccc32)cc1 (centres undefined) was read as USP28 inh 25.5, USP17 inh 76.4*, OTUD3 inh -37.5 and USP30 block 63.4*.
For CCN1CCC2(CC1)CC(NC(=O)c1ccno1)c1ccccc1O2 (centres undefined) the results were USP28 inh -8.4, USP17 inh -14.9, OTUD3 inh 2.4 and USP30 block -0.2.
For COc1ccc(N2CCn3c(SCC(=O)Nc4cc(C)cc(C)c4)nnc32)cc1 the results were USP28 inh -6.2, OTUD3 inh -2.9 and USP30 block 34.7*.
`O=C(Nc1ccc(NC(=O)C(c2ccccc2)c2ccccc2)cc1)c1cccs1` gave USP28 inh -8.6, USP17 inh -4.0, OTUD3 inh -2.4 and USP30 block -9.1.
Screening COc1ccc(Cl)cc1NC(=O)Cn1c(=O)n(CCC(=O)NC2CCCC2)c(=O)c2ccccc21 returned USP28 inh 0.2, USP17 inh 8.9, OTUD3 inh 6.5 and USP30 block -17.4.
Cc1ccc(-c2c(NC(=O)c3cccs3)n(C)c3ccccc3c2=O)cc1 was read as USP28 inh 13.6, USP17 inh 22.3, OTUD3 inh 8.8 and USP30 block 27.3.
Nc1c(-c2nc(-c3ccccc3)cs2)nnn1-c1ccccc1 was read as USP17 inh 7.6 and OTUD3 inh 6.3.
Cc1c(C(=O)NCC2(N3CCCCC3)CCCCC2)oc2c1ccc1ccccc12 was read as USP28 inh -43.4, USP17 inh -23.9, OTUD3 inh -34.6 and USP30 block -127.7.
`Cc1cccc(Nc2nccnc2C2CCN(C(=O)c3ccn[nH]3)CC2)n1` gave USP28 inh 0.9, USP17 inh 3.6, OTUD3 inh 8.8 and USP30 block 10.9.
For O=C1CC[C@H](O)c2cccc(O)c21 the results were USP28 inh 3.5, USP17 inh 5.9, OTUD3 inh 20.9 and USP30 block 2.6.
For c1cnc(N2CCCC(c3cnc(Nc4cnccn4)cn3)C2)nc1 (centres undefined) the results were USP28 inh 14.4, USP17 inh 4.8, OTUD3 inh 10.7 and USP30 block 11.0.
COc1ccc(CNc2ncnc3sccc23)cc1OC was read as USP28 inh -17.4, USP17 inh -20.7, OTUD3 inh -14.3 and USP30 block -41.6.
For O=C(CSc1cc(N2CCCCC2)ncn1)NC1CCCC1 the results were USP28 inh 3.9, USP17 inh 6.4, OTUD3 inh 4.4 and USP30 block 17.6.
`CCC1=C(c2ccc(C)cc2)S(=O)(=O)NC1=NCC(=O)NC(C)c1ccccc1` (centres undefined) gave USP28 inh 7.0, USP17 inh 54.4*, OTUD3 inh 5.7 and USP30 block 14.1.
